Source: PubChem
FBPA coupling cs = coupling enzyme interference in Giardia aldolase counter-screen | AID 2472 | activity change, negative = inhibition, % at 58.2 µM, hits read low | 290,000 compounds, 0.67% hits | coupling enzyme system counterscreen, AmpLite Red fluorescence; in the data active means activity change below about -30%
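Counterscreen lacking aldolase: glyceraldehyde-3-phosphate coupling-enzyme reagent preincubated 10 min at RT with compound (at 57.5 uM final), then substrate/coupling system with AmpLite Red added; fluorescence read at 525/598 nm after 20 min RT.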
Sfp PPTase inh = Sfp phosphopantetheinyl transferase inhibition; Potency, µM, hits mostly inhibitors; AID 1490; 310,000 compounds, 3.5% hits; Biochemical Sfp PPTase activity, qHTS;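 further: the enzyme is Sfp with the accession as filed and its product quenches rhodamine fluorescence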
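Reaction rates are the 30-min fluorescence difference (ex 525, em 598 nm) in wells containing 15 nM Sfp, 5 uM rhodamine-CoA and 12.5 uM BHQ-2-YbbR at pH 7.6 with 10 mM MgCl2.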
Tau fluor cs = counter-screen for tau fibril formation inhibitors; Potency, µM (highest dose often 57.7 µM); AID 1463; tau K18 P301L Alexa594 fluorescence, heparin fibrillization; 280,000 compounds, 0.93% hits; further: nearly all actives have a fitted effect of over 55% in size
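Human K18 P301L tau (15 uM unlabeled plus 0.24 uM Alexa 594-labeled, final) in 100 mM sodium acetate pH 7 was mixed with compound and 20 uM heparin and incubated 6 hr at 37 C.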
Tau fibril FP = inhibitors of human tau fibril formation; P10636; K18 P301L tau heparin fibrillization, Alexa594 FP, 6 h; Potency, µM (highest dose often 57.7 µM), usual class: inhibitors; 280,000 compounds, 0.39% hits; AID 1468; further: nearly all actives have a fitted effect of over 55% in size
Target sequence (P10636 561-689 P618L limits assumed): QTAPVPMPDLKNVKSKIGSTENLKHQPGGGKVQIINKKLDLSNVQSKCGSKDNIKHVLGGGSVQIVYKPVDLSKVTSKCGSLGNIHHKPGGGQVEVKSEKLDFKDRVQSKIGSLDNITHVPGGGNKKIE
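FP of Alexa 594-tau after heparin (20 uM) induction. Substrate: human K18 P301L, 15 uM unlabeled, 0.24 uM labeled. Buffer 100 mM sodium acetate pH 7. 6 hr, 37 C.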
Tau ThT inhib = blocks human tau fibril formation measured by thioflavin T; P10636; recombinant tau K18 P301L (four-repeat tau fragment), heparin-induced fibrillization, ThT fluorescence; Potency, µM (top dose mostly 57.4 µM), hits mostly inhibitors; 270,000 compounds, 2.1% hits; further: nearly all actives have a fitted effect of over 55% in size
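Tau K18 P301L fragment (15 uM unlabeled plus 0.24 uM Alexa 594-labeled) in 100 mM sodium acetate pH 7 with compound, fibrillization induced by 20 uM heparin for 6 hr at 37 C. Thioflavin T (30 uM) added, fluorescence read after 1 hr (ex 450, em 510 nm).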
A number is an active result; - = inactive; ? = inconclusive; . = no result given; ! = not active in a repeat; [ ] = remark or other dose. Only some compounds are listed: those with a hit (about 5.2% of all), similar ones and a draw of the others. Unless noted, the call rests on the fitted dose curve; in most records, active means well fitted curve in the direction sought with a large enough effect; inconclusive means small, poorly fitted or top-dose-only effect, or another doubt; inactive means no such curve, though single readings can be large; an effect the other way counts as inactive or inconclusive.

SMILES | FBPA coupling cs | Sfp PPTase inh | Tau fluor cs | Tau fibril FP | Tau ThT inhib
CCOc1ccc(N2CC(C(=O)Nc3nnc(CC)s3)CC2=O)cc1 (stereo not drawn) | - | 56µM | . | . | .
CC(=O)c1ccc(C2CC34CNS(=O)(=O)C3CC2O4)cc1 (stereo not drawn) | - | - | . | . | .
Cc1cc(N2CCOCC2)ccc1/C=C1/SC(=O)NC1=O | - | - | - | - | 10µM
Cc1ccc(CNC(=O)c2ccc3nc(SCc4ccc(F)cc4)[nH]c3c2)cc1 | . | . | ? | 22µM | -
Oc1cc(OCc2ccccc2)ccc1-c1[nH]ncc1-c1ccccc1 | - | - | 10µM[quencher] | 25.1µM | -
COc1ccc(/C=C/C(=O)c2ccc(C)c([N+](=O)[O-])c2)cc1O | - | 79µM | - | - | -
Nc1nc(-c2ccccc2)c(N=Nc2cccnc2)s1 | - | - | ? | - | 2.8µM
NS(=O)(=O)c1ccc(-c2ccc(C=O)o2)cc1 | - | - | - | - | -
CC1CC(C)CN(CCOc2cccc(Cl)c2Cl)C1 (stereo not drawn) | - | - | - | - | -
COc1ccc(-c2ccc([C@H]3[C@@H]4C=CCC[C@@]4(C)C(=O)N3Cc3ccccc3)c(F)c2)cc1 | - | 31.6µM | - | - | -
O=c1[nH][nH]c(-c2ccccc2)c1C=Nc1ccccc1 | - | - | - | - | -
Cc1[nH]c2ccccc2c1CCN(Cc1cccnc1)C(=S)Nc1cccc(F)c1 | - | - | ? | ? | -
NC(=O)C1CCN(C(=S)c2ccc(-c3ccc(Br)cc3)o2)CC1 | -33 | 16µM | - | - | ?
Brc1ccc(C2Nc3cccc4cccc(c34)N2)s1 | - | - | ? | ? | 12.6µM
CN1CCN(c2ccc(S(=O)(=O)N3CCCCC3)cc2NC(=O)c2ccc3ccccc3c2)CC1 | - | 40µM | - | - | -
Nc1c(Cl)ncnc1N/N=C/c1cccc(O)c1 | - | 56.2µM | ? | - | ?
O=S1(=O)C2CC3C=CC2(O3)C(O)C(Cc2ccccc2)N1Cc1cccc(C(F)(F)F)c1 (stereo not drawn) | - | - | . | . | .
O=Cc1cn(-c2ccccc2)nc1-c1ccccc1 | - | - | . | . | .
CN(C)CCCN1c2ccccc2Sc2ccc(Cl)cc21 | - | 79µM! | ? | - | ?
N#Cc1nc(-c2cccc3ccccc23)oc1NCC1CCCO1 (stereo not drawn) | - | ? | 16µM[quencher] | ? | ?
COC(=O)[C@H](Cc1ccccc1)NC(=O)O[C@@H]1C(=O)c2cc(OC)ccc2O[C@H]1c1cccc(OC)c1 | - | - | - | - | -
O=C(NCc1nc(-c2ccc(C(F)(F)F)cc2)no1)Nc1cc(Cl)cc(Cl)c1 | - | - | ? | 16µM | .
COc1ccc(Nc2cc(C(=O)NCCCN3CCN(c4ccccc4F)CC3)c3ccccc3n2)c(OC)c1 | . | . | 7.1µM[quencher] | - | ?
CCOC(=O)N1CCN(C(=O)CCCn2c(=S)[nH]c3ccsc3c2=O)CC1 | - | 56µM | - | - | ?
O=C1/C(=C/c2ccc(N3CCOCC3)o2)SC(=Nc2ccccc2)N1CCc1c[nH]c2ccccc12 | - | 2.8µM | ? | ? | 14µM
SMILES | FBPA coupling cs | Sfp PPTase inh | Tau fluor cs | Tau fibril FP | Tau ThT inhib
NC(=O)CSc1ncc(-c2ccc([N+](=O)[O-])cc2)[nH]1 | - | - | - | - | ?
Cc1ccc(CN(Cc2cccn2-c2nnc(N3CCCC3=O)s2)C(=O)Nc2ccccc2Cl)cc1 | . | . | - | - | -
CC1=[N+](C)c2c(ccc3cccnc23)C1(C)C | -58 | 11µM | 7.1µM[fluorescent] | ? | 7.1µM
CCNC(=S)NNc1nc(N2CCOCC2)nc(N2CCOCC2)n1 | - | 14.1µM | - | - | -
COc1ccc2oc(=O)cc(CN3CCN(C(=O)c4ccccc4F)CC3)c2c1 | . | . | - | - | -
COc1ccc(Nc2cc(C(=O)NCCCN3CCN(C)CC3)c3ccccc3n2)cc1OC | - | - | ? | - | ?
COc1ccc(N(Cc2cccs2)C(=O)COc2cc(C)c(Cl)c(C)c2)cc1 | . | . | - | - | -
CN(CC(=O)Nc1n[nH]c(=S)s1)S(=O)(=O)c1cccc2cccnc12 | - | 40µM | . | . | .
CCOC(=O)c1sc(=S)n(C)c1NC(=O)c1cccc(Br)c1 | - | 18µM | - | - | ?
Cc1ccc2nc(/C(C#N)=C/c3ccc(O)c(O)c3)[nH]c2c1 | - | - | . | . | .
COc1cccc(C2=CC(c3ccccc3F)n3ncc(C(=O)Nc4ccc(C)cc4)c3N2)c1 (stereo not drawn) | . | . | - | - | -
COc1ccc(C(=O)N2CCN(Cc3ccccc3C(F)(F)F)CC2)cc1 | - | - | . | . | .
COC(=O)c1ccccc1-c1ccc(C(c2c(C)[nH][nH]c2=O)c2c(C)[nH][nH]c2=O)o1 | - | - | - | - | -
